Experimental data as given in PubChem BioAssay AID449762 (Southern Research Specialized Biocontainment Screening …, 2010).
“And” between values parts separate entries of the source, which are not always exact repeats. Identical values can stand only once. The campaign covered roughly 330,000 compounds. About 1,900 (0.58%) were called active. Inconclusive results (about 4%) are left out. Only a sample is shown. Potency and affinity values are given separately. Unmarked numbers belong to inactive results. Cut-off read from the data, not from the text of the source: inconclusive = inhibition above about 70% without an active follow-up result; inactive = below that.

Assay: M. tuberculosis growth inhibition, HTS (AID 449762);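 note: bacterial growth assessed after seven days of incubation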
Conditions: M. tuberculosis H37Rv growth inhibition, 7H9 media; at 25 µM; hits give high values

Row | Structure (SMILES) | inhibition
1 | Cc1ccc(NC(=O)CCC(=O)NNC(=O)CCc2ccccc2)c(C)c1 | 8.11%
2 | CCc1ccccc1NNC(=O)CCc1ccccc1 | 4.45%
3 | CCOC(=O)CSc1nnc(CSc2nc3sc4c(c3c(=O)[nH]2)CCC4)n1C | -1.21%
4 | COCCN1C(=O)C(CC(=O)Nc2ccccc2)SC1=Nc1ccc(OC)cc1 (stereo not drawn) | 6.34%
5 | Cc1ccc(NC(=O)c2cc(-c3ccccc3)nn2-c2ccccc2)c(Br)c1 | 62.5%
6 | Cc1ccc(NC(=O)c2cc(-c3ccccc3)nn2-c2ccccc2)cc1 | 0.76%
7 | Cc1ccnc(NC(=O)COC(=O)C2COc3ccccc3O2)n1 (stereo not drawn) | -4.37%
8 | CCOc1ccc(S(=O)(=O)N2CCCCC2)cc1NS(=O)(=O)c1cccs1 | -3.42%
9 | COc1cc([C@@H]2c3cc4c(cc3[C@H](O)[C@H]3COC(=O)[C@H]23)OCO4)cc(OC)c1OC | -2.97%
10 | COc1cc([C@@H]2c3cc4c(cc3[C@@H](OC)[C@H]3COC(=O)[C@H]23)OCO4)cc(OC)c1O | -15.3%
11 | Cc1ccc(NC(=O)c2ccc3ccccc3n2)nc1 | 5.21%
12 | CCc1ccc(NC(=O)C(C)OC(=O)c2ccc(NS(=O)(=O)c3ccc(C)c([N+](=O)[O-])c3)cc2)cc1 (stereo not drawn) | -6.87%
13 | COc1ccc(CCNC(=O)C2CC(c3cccc([N+](=O)[O-])c3)=NO2)cc1 (stereo not drawn) | 2.77%
14 | CC(C)Cc1nn2c(=O)cc(CSCC(=O)Nc3ccccc3F)nc2s1 | -6.22%
15 | Cc1cc(C(=O)CSc2ccc(Cl)cc2)cc(C)c1OC(=S)N(C)C | -12.1%
16 | Cc1ccc(N2C(=O)N(CC(=O)c3cc(C)ccc3C)C(=O)C2C)cc1 (stereo not drawn) | 4.01%
17 | CCOc1ccc(NC(=S)NC(=O)c2cccnc2)c([N+](=O)[O-])c1 | 6.15%
18 | Cn1c(O)c(C=NCCN2CCNCC2)c(=O)n(C)c1=O | -6.91%
19 | O=c1[nH]c(=S)n(C2CCCCC2)c(O)c1C=NCCN1CCOCC1 | 4.57%
20 | O=C1N/C(=N\N=C\c2ccc3ncccc3c2)SC1Cc1ccc(SC(F)F)cc1 (stereo not drawn) | -20.7%
21 | O=C(O)CC1S/C(=N/N=C/c2ccccn2)NC1=O (stereo not drawn) | -2.11%
22 | O=S(=O)(NCc1ccccn1)c1ccc(Cl)s1 | 32.5%
23 | N/C(=N\OC(=O)Nc1ccc(Cl)cc1)c1ncc(C(F)(F)F)cc1Cl | 3.09%
24 | N/C(=N\OC(=O)Nc1ccccc1)c1ncc(C(F)(F)F)cc1Cl | -4.86%

Row | Structure (SMILES) | inhibition
25 | Cc1ccc(CNC(=O)CNC(=O)[C@@H]2Cc3ccccc3CN2C(=O)OC(C)(C)C)cc1 | 4.75%
26 | c1ccc(-c2cn(-c3ccccc3)c3[n+]2CCCS3)cc1 | -1.4%
27 | Cc1ccc(-c2cn(-c3ccccc3)c3[n+]2CCCS3)cc1 | 4.87% and -0.5%
28 | Cc1ccccc1CNC(=O)Nc1ccc(Cl)cc1 | 8.74%
29 | CCOC(=O)/C(=C\C=C\c1ccccc1)NC(=O)c1ccccc1 | -0.56%
30 | CCOC(=O)/C(=C/C=C/c1ccccc1)NC(=O)c1ccccc1 | 5.87%
31 | O=Cc1cccc(Oc2ccc([N+](=O)[O-])cc2[N+](=O)[O-])c1 | 6.01%
32 | Cc1nn(S(=O)(=O)N(C)C)c(C)c1CN1C(=O)c2ccccc2C1=O | -3.78%
33 | Cc1c(CN(C)C)c2c(n1C)C(=O)c1ccc(Br)cc1-2 | -6.76%
34 | Cc1c(CN(C)C)c2c(n1Cc1ccccc1)C(=O)c1ccccc1-2 | -0.73%
35 | CC(C)(C)[C@@H]1C=C(C(N)=O)O[C@H](OCc2ccc(CO)cc2)C1 | 3.59%
36 | CCn1cc(/C=N\NC(=O)c2c[nH]c3ccccc23)c(C)n1 | 4.35%
37 | COc1cccc2c(=S)c(CCC(C)=O)c(C)[nH]c12 | -1.19%
38 | O=C(c1ccccc1)N1N=C(c2ccccc2)CC1(O)C(F)(F)F (stereo not drawn) | 17.4%
39 | O=C(c1ccccc1)N1N=C(c2ccc(F)cc2)CC1(O)C(F)(F)F (stereo not drawn) | 14.8%
40 | COc1ccccc1C1CCN(Cc2ccccc2)CC1 | -7.77%
41 | COc1ccccc1C1CCN(Cc2ccc(Cl)c(Cl)c2)CC1 | 6.04%
42 | CCCn1c(=S)[nH]c2cc(C(=O)NCC3CCCO3)ccc2c1=O (stereo not drawn) | -7.34%
43 | COc1ccc(C=Nc2cccc3c(=O)[nH][nH]c(=O)c23)c2ccccc12 | -1.04%
44 | Cc1ccc(C)c(/C=N/NC(=S)NC(C)C)c1 | -0.52%
45 | COC(=O)N/N=C/c1cc(Br)ccc1O | -4.56%
46 | CC(C)NC(=S)N/N=C/c1ccc(C(C)(C)C)cc1 | 3.03%
47 | Cc1ccc(/C=N/NC(=O)C(=O)N/N=C/c2ccc(C)o2)o1 | -4.38%
48 | COC(=O)c1nonc1NCn1nnc2ccccc21 | -13.7%

Row | Structure (SMILES) | inhibition
49 | Cc1ccccc1-n1c(-c2ccoc2)nc2ccccc2c1=O | 13.6%
50 | O=C(CCN1CCN(c2ccccc2F)CC1)Nc1ccc(F)cc1 | -1.83%
51 | S=c1[nH]nc(C2CCCCC2)n1/N=C/C=C/c1ccccc1 | 0.75%
52 | Cc1cc(C(=O)OCC(=O)N2CCc3ccccc32)c(C)o1 | 0.97%
53 | CC(C)(C)c1ccc(OCCC(=O)OCC(=O)NC2CC2)cc1 | -4.78%
54 | Cc1ccc(OCCC(=O)OCC(=O)NC(=O)NC2CCCC2)cc1 | 6.88%
55 | Cc1cc(=O)oc2c(C)c(OC(C)C(=O)NCC(O)c3ccccc3)ccc12 (stereo not drawn) | 0.93%
56 | C[C@H](CO)N1C[C@H](C)[C@@H](CN(C)S(=O)(=O)c2ccc(F)cc2)Oc2c(NC(=O)NC3CCCCC3)cccc2C1=O | 6.78%
57 | CCOC(=O)C1CCCN(C2CCN(Cc3nc(-c4ccccc4)no3)CC2)C1 (stereo not drawn) | -1.09%
58 | Cc1c(Nc2cc(=O)oc3ccccc23)c(=O)n(-c2ccccc2)n1C | -1.53%
59 | CCCc1ccc(S(=O)(=O)NCCc2ccncc2)cc1 | 2.76%
60 | CCCCc1ccc(S(=O)(=O)NCCc2ccncc2)cc1 | 21.7%
61 | CCC(C(=O)Nc1cccc(S(=O)(=O)N(C)c2ccccc2)c1)c1ccccc1 (stereo not drawn) | -1.21%
62 | COc1cccc(Nc2c([N+](=O)[O-])cncc2[N+](=O)[O-])c1 | 65.1%
63 | O=C(O)c1cccc(Nc2ccc([N+](=O)[O-])c3nonc23)c1 | 2.67%
64 | O=C(COC(=O)CSc1ccc(F)cc1)NCc1ccco1 | -1.1%
65 | O=C(O)c1cccc(S(=O)(=O)Nc2cccc3ccccc23)c1 | 20.9%
66 | CCN(CC)CCOc1ccc2c(c1)C(=NO)c1cc(OCCN(CC)CC)ccc1-2 | 9.59%
67 | NC(N)=NN=C1c2ccccc2-c2ccccc21 | 6.09%
68 | O=C(Cc1cccc(NC(=O)C2CCN(C(=O)C3CCCC3)CC2)c1)Nc1cccc(C(=O)N2CCCC2)c1 | -2.63%
69 | CC(=O)Nc1ccc(NS(=O)(=O)c2ccc(-c3cnc(C4CC4)o3)cc2)cc1 | -1.71%
70 | COc1ccc(Cl)cc1S(=O)(=O)N(C)CC(=O)N1CCCC1 | 7.61%
71 | Cc1ccc(C)c(NC(=O)COc2coc(CN3CCc4ccccc43)cc2=O)c1 | 47.8%
72 | CCOC(=O)c1ccc(NC(=O)COc2coc(CN3CCc4ccccc43)cc2=O)cc1 | 34.3%

Row | Structure (SMILES) | inhibition
73 | COc1ccc(OC)c(NC(=O)Cn2cc(C#N)c3ccccc32)c1 | -1.64%
74 | Cc1ccc(S(=O)(=O)NC(=O)COc2ccccc2C)c(C)c1 | 0.6%
75 | O=C(CCC1CCCCC1)NC1=NCCS1 | -6.25%
76 | Cc1cc(NC2CCCCC2)nc2ccccc12 | 10%
77 | c1ccc(N/N=C2\CCCc3ccccc32)nc1 | 9.09%
78 | O=C(NNC(=O)C1CCN(C(=O)Nc2ccccc2)CC1)c1ccc([N+](=O)[O-])cc1 | -0.74%
79 | COc1cc(NC(=O)NNC(=O)c2cc3occc3n2C)cc(OC)c1OC | -1.55%
80 | O=C(Nc1ccc(OC(F)F)cc1)c1ncc(Cl)c(Cl)c1Cl | 3.27%
81 | Cc1ccc(CS(=O)(=O)c2ncc(Cl)c(C(=O)Nc3ccc(OC(F)F)cc3)n2)cc1 | 1.02%
82 | CCCCN(C(=O)c1c(CC)noc1C)c1c(N)n(CCCC)c(=O)[nH]c1=O | -5.14%
83 | COc1cccc(CNC(=O)c2nnn(CC(=O)Nc3ccc4c(c3)OCO4)c2N)c1 | -1.11%
84 | CCOC(=O)c1ccc(Oc2nc(N(C)C)nc(N(C)C)n2)cc1 | 17%
85 | CCOC(=O)c1ccc(Oc2nc(OC)nc(N(C)C)n2)cc1 | 4.44%
86 | CCc1nnc(N/N=C/c2ccccc2F)n1N | 31.3%
87 | CCc1nnc(N/N=C/c2cc(Br)c(O)cc2O)n1N | 0.32%
88 | CCN(CCn1cccn1)Cc1nc(-c2ccc(C(=O)OC)cc2)no1 | 24%
89 | COC(=O)c1ccc(-c2noc(CN(Cc3ccncc3)CC3CCCO3)n2)cc1 (stereo not drawn) | 41.2%
90 | O=C(CSc1nnnn1C1CCCC1)N1CCOCC1 | -0.48%
91 | COc1ccc(NC(=O)CCN2CCN(S(=O)(=O)c3cc(Cl)ccc3Cl)CC2)cc1 | -9.19%
92 | Fc1ccccc1Oc1nc(-c2ccncc2)nc2ccccc12 | 4.31%
93 | O=C(N/N=C/c1c(O)n(Cc2ccccc2)c(=O)[nH]c1=O)c1ccccc1O | 14.7%
